Sampled rows, rich in hits. Any-hit rate of the full collection: about 12%.
G9a block: inhibitors of human histone lysine methyltransferase G9a; 8.8% of 350,000 active; Q96KQ7; G9a H3K9 monomethylation, AlphaScreen, 2 h; AID 504332; Potency, µM (series often up to 102 µM), actives largely listed as inhibitors; also: nearly all actives have a fitted effect of over 75% in size
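Readings reflect AlphaScreen signal from monomethyl-H3K9 antibody detection. HMT at 20 nM; substrate b-H3K9 500 nM; cofactor SAM 20 uM; 2 h RT reaction; compounds tested as titrations in qHTS with 15 min preincubation.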
HP1b binding inh: inhibitors of HP1-beta chromodomain binding to methylated histone tails. AlphaScreen HP1-beta / biotin-H3K9me3 peptide binding. P83916. Potency, µM (doses to about 114 µM), usual class: inhibitors. 0.56% of 390,000 active. AID 540317; also: nearly all actives have a fitted effect of over 70% in size
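Compound inhibition of the preformed complex between 50 nM HP1-beta and 50 nM biotinylated H3K9me3 peptide was read by AlphaScreen. Buffer was PBS pH 7.4 with 0.01% Tween-20. Incubations ran 30 min at room temperature, with 10 ug/mL donor/acceptor beads.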
Sfp PPTase inh: blocks B. subtilis Sfp PPTase activity; Potency, µM, actives largely listed as inhibitors; 3.5% of 310,000 active; Biochemical Sfp PPTase activity, qHTS; AID 1490; Q9F4F7;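 also: the enzyme is Sfp with the accession as filed and its product quenches rhodamine fluorescence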
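Buffer: 50 mM Hepes-Na pH 7.6, 10 mM MgCl2, 0.01% Nonidet P-40, 0.01% BSA. Enzyme 15 nM, pre-exposed to compound 15 min; substrates then added and fluorescence change tracked over 30 min.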
BAZ2B inh: BAZ2B (human) inhibition; Potency, µM (titrated, usually from 114 µM), usual class: inhibitors; AID 504333; AlphaScreen BAZ2B-H3K14Ac peptide displacement; Q9UIF8; 4.4% of 360,000 active; also: nearly all actives have a fitted effect of over 60% in size
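AlphaScreen displacement of biotin-H3(5-23)K14Ac peptide (50 nM final) from BAZ2B (50 nM final) in PBS pH 7.4, 0.01% Tween-20; complex preformed 30 min RT, then compounds (top 110 uM) 30 min RT, beads 20 min dark.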
JMJD2A Tudor: inhibitors of human JMJD2A Tudor domain. AlphaScreen JMJD2A-Tudor / H3K4me3 peptide binding. O75164. Potency, µM (highest dose often 114 µM), hits mostly inhibitors. 4.4% of 390,000 active; also: nearly all actives have a fitted effect of over 50% in size
Target sequence (O75164 whole entry, looked up, the tested form may be a part): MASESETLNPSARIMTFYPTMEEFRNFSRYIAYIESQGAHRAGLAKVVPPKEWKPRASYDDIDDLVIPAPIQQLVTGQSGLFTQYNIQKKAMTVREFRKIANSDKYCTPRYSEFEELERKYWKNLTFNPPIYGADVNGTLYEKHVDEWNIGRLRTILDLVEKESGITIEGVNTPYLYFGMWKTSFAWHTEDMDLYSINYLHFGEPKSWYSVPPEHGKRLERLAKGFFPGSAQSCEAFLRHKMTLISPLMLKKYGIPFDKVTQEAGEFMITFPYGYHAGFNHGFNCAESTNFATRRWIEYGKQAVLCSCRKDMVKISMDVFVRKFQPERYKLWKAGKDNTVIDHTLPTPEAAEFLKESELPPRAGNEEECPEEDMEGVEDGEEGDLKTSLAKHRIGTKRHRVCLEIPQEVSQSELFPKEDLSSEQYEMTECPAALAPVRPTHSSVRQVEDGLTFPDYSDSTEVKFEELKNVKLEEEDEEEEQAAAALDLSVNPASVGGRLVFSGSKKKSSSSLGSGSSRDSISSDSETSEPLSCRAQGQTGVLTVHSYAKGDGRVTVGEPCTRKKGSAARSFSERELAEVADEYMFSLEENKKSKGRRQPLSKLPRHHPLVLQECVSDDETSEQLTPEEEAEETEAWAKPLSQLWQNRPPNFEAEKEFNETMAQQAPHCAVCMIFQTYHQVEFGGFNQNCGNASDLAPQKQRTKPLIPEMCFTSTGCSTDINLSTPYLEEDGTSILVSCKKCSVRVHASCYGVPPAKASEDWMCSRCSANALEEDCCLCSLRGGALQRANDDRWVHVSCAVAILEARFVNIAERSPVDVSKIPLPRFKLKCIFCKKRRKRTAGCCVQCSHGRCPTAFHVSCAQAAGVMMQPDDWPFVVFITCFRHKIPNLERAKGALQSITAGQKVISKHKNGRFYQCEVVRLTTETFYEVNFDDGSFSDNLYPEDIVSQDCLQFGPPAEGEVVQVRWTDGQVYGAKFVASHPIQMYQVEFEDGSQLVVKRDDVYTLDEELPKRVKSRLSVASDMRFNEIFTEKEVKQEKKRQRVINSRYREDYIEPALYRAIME
L3MBTL1 block: blocks human L3MBTL1 | Q9Y468 | AlphaScreen L3MBTL1–H3K9me1 peptide binding | Potency, µM (series often up to 57.1 µM), actives largely listed as inhibitors | 0.66% of 230,000 active; also: nearly all actives have a fitted effect of over 60% in size
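First, the protein-peptide complex forms for 30 min at room temperature (L3MBTL1 50 nM, biotinylated H3K9me1 peptide 75 nM). Next, compounds are pin-transferred and incubated 30 min. Finally, AlphaScreen beads are added and read after 30 min.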
Of the large screens only hits and unclear results are named; the others gave an inactive call; ! = not confirmed by another sample. Calls follow the shape of the dose curve; as a rule, active = well fitted curve in the direction sought with a large enough effect; inconclusive = small, poorly fitted or top-dose-only effect, or another doubt; inactive = no such curve, though single readings can be large; an effect the other way counts as inactive or inconclusive.

CC(=O)N1CCN(C(=O)c2ccc(NS(=O)(=O)c3ccc4[nH]c(=O)[nH]c4c3)cc2)CC1	none (no result: Sfp PPTase inh)
CNC(=O)[C@@H](Cc1ccccc1)N(C)C(=O)[C@@H](Cc1ccc2ccccc2c1)N(C)C(=O)/C=C/CC(C)(C)N	none (no result: G9a block, HP1b binding inh, BAZ2B inh, JMJD2A Tudor, L3MBTL1 block)
CCOc1ccccc1-c1nnc(SCC(=O)NC2CC3CCC2C3)n1CC (stereo unspecified)	G9a block 45µM
COc1ccc(OCCCn2c(CCNC(=O)C3CCCCC3)nc3ccccc32)cc1	none (no result: G9a block, Sfp PPTase inh, BAZ2B inh, L3MBTL1 block)
C=C(C)C(=O)Nc1cccc(C2=NOC3(C2)C[C@@H](C(N)=O)N(C(=O)c2ccc(Cl)cc2)C3)c1 (stereo partly specified)	G9a block inconclusive, HP1b binding inh 7.9µM, BAZ2B inh 11µM, JMJD2A Tudor 7.1µM (no result: L3MBTL1 block)
CC(C)C[C@@H](CN)NC(=O)c1nc[nH]c1C(=O)N[C@@H](C)C(=O)CNC[C@H](C)NC(=O)c1nc[nH]c1C(=O)N[C@@H](Cc1ccccc1)C(=O)O	JMJD2A Tudor 79µM (no result: G9a block, Sfp PPTase inh, BAZ2B inh, L3MBTL1 block)
COc1cccc(C(=O)OCC(=O)Nc2ccc(N3CCOCC3)cc2)c1	none (no result: Sfp PPTase inh)
CC(=O)NNc1nc(-c2ccccc2)cs1	G9a block inconclusive, Sfp PPTase inh 20µM, JMJD2A Tudor inconclusive (no result: L3MBTL1 block)
O=C1C(Cl)=C(N2CCOCC2)C(=O)N1c1ccc(Br)cc1	G9a block 45µM
COc1ccccc1-c1ccc(=O)n(CC(=O)NC2CCc3ccccc32)n1 (stereo unspecified)	Sfp PPTase inh 35µM
CCOC(=O)c1cccc(NC(=O)CCn2c(=O)oc3ccccc32)c1	none (no result: L3MBTL1 block)
Cc1cccc(-c2nc(SCCCOc3ccccc3Cl)n3[nH]c(=O)cc3n2)c1	none (no result: Sfp PPTase inh, L3MBTL1 block)
Cc1cc(C)cc(OCCSc2nc(-c3ccc(C(C)(C)C)cc3)nc3cc(=O)[nH]n23)c1	none (no result: Sfp PPTase inh, L3MBTL1 block)
CC(NC(=O)CCCCCCN1C(=O)c2ccccc2C1=O)c1ccc2c(c1)CCCC2 (stereo unspecified)	none
CC(NC(=O)CN1CCN(c2cccc(Cl)c2)CC1)c1ccccc1 (stereo unspecified)	none (no result: G9a block)
COc1cccc(C(=O)NCC(c2ccc(N(C)C)cc2)N2CCc3ccccc32)c1 (stereo unspecified)	G9a block 10µM, HP1b binding inh 10µM, BAZ2B inh 7.9µM, JMJD2A Tudor 7.9µM (no result: Sfp PPTase inh, L3MBTL1 block)
COc1ccc(NC(=O)CSc2nc(-c3ccc(OC)c(OC)c3)[nH]c2-c2ccc(C)cc2)cc1	none (no result: Sfp PPTase inh, L3MBTL1 block)
Cc1ccc(N2CCN(c3nc4ccccc4n4nnnc34)CC2)c(C)c1	none (no result: Sfp PPTase inh, L3MBTL1 block)
CC(C)(C)OC(=O)CC(=O)NNC(=O)c1cc2ccccc2[nH]1	none (no result: G9a block, HP1b binding inh, Sfp PPTase inh, BAZ2B inh, L3MBTL1 block)
CC1CN(C(=S)SCC(=O)c2ccc([N+](=O)[O-])cc2)CC(C)O1 (stereo unspecified)	G9a block 14µM, BAZ2B inh inconclusive (no result: L3MBTL1 block)
O=C(COc1ccccc1)NCC(c1ccco1)N1CCN(c2ccccc2)CC1 (stereo unspecified)	G9a block 45µM, JMJD2A Tudor inconclusive (no result: Sfp PPTase inh)
CCc1ccc(C(=O)c2cn(CC(=O)Nc3ccc4c(c3)OCO4)c3ccc(F)cc3c2=O)cc1	none (no result: Sfp PPTase inh, L3MBTL1 block)
Cc1cccc(Cn2cc(/C=C/[N+](=O)[O-])c3ccccc32)c1	none
Cc1cc2c(=O)n(Cc3ccco3)c(SCC(=O)c3ccc(Cl)s3)nc2s1	Sfp PPTase inh 18µM
CCOC(=O)c1cnc2c(cnn2CC)c1NN=C(C)C	G9a block 30µM, Sfp PPTase inh 45µM! (no result: HP1b binding inh, BAZ2B inh, JMJD2A Tudor, L3MBTL1 block)
Cc1nnc(SCCN2CCOCC2)n1C	G9a block 35µM, HP1b binding inh inconclusive, Sfp PPTase inh inconclusive, BAZ2B inh inconclusive, JMJD2A Tudor 1µM
O=C(O)c1ccccc1NS(=O)(=O)c1ccc(N/N=C/c2ccc(O)c(O)c2)c([N+](=O)[O-])c1	HP1b binding inh 14µM, JMJD2A Tudor 28µM (no result: G9a block, Sfp PPTase inh, BAZ2B inh, L3MBTL1 block)
CC(C)(CNC(=O)Cc1ccc(NS(=O)(=O)c2cccc(C(F)(F)F)c2)cc1)N1CCOCC1	none (no result: Sfp PPTase inh)
CCOC(=O)CNC(c1ccccc1)c1cc(Br)ccc1NC(=O)c1ccc(Cl)cc1 (stereo unspecified)	none (no result: Sfp PPTase inh, L3MBTL1 block)
O=C(NCc1ccccc1Cl)c1ccccc1NC(=O)c1nsc2ccccc12	none (no result: Sfp PPTase inh, L3MBTL1 block)
CC1CCC/C(=C\Nc2ccccc2C(=O)O)C1=O (stereo unspecified)	G9a block 44.7µM, BAZ2B inh inconclusive

From PubChem
